Source: PubChem (Johns Hopkins Ion Channel Center)
Sampled rows, rich in hits. Any-hit rate of the full collection: about 1.6%.
KCNQ2 block: KCNQ2 (rat) channel inhibition. O88943. CHO-K1 KCNQ2, FluxOR thallium flux, 20 min; stronger effect = lower value. B-score at 10 µM. hit rate 1.1% among 310,000. AID 2156;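 active means fluorescence ratio B-score at most minus 3 library SDs, with starting brightness B-score within 2 library SDs, cut at about -5.5 in these data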
Target sequence (O88943 whole entry, looked up): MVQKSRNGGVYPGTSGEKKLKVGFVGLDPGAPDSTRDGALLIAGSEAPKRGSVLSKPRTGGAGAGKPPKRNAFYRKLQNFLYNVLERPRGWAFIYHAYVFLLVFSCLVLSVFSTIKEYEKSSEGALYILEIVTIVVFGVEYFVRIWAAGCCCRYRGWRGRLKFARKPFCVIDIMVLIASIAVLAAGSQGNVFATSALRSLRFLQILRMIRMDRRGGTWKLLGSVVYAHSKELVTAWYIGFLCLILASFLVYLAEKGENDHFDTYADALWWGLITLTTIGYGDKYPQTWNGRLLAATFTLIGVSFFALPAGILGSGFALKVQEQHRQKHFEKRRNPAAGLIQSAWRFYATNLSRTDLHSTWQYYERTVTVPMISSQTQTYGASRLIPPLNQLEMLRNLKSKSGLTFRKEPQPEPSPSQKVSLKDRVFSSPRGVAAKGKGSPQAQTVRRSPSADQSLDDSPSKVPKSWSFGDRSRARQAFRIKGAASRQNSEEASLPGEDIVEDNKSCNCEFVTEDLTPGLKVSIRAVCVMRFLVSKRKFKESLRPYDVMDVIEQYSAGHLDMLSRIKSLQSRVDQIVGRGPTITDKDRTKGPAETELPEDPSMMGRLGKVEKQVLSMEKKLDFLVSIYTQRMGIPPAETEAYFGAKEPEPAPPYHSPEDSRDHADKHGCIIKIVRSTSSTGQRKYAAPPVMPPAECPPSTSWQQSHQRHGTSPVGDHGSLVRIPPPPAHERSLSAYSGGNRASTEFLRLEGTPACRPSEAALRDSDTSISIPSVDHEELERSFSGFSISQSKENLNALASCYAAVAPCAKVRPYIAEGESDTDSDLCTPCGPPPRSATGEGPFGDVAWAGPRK
KCNQ2 pot: potentiators of rat KCNQ2 potassium channel. O88943. CHO-K1 KCNQ2, FluxOR thallium flux fluorescence; stronger effect = higher value. B-score at 10 µM. hit rate 0.54% among 310,000;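 active means fluorescence ratio B-score at least 3 SD of library B-scores, with initial fluorescence B-score within 3 of them, cut at about 5.3 in these data; same plate scores as AID 2156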;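 further: B-score of peak minus minimum over baseline fluorescence ratio after K+ and Tl+ stimulus; positive B-score means potentiation of KCNQ2 with more thallium influx and brighter signal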
Numbers stand for hits; 0 = inactive; - = no result shown.

SMILES	KCNQ2 block	KCNQ2 pot
NNc1ccc2c(C(F)(F)F)cc(C(F)(F)F)nc2n1	0	0
COc1ccc(/C=N/Nc2nc(N3CCCC3)nc(N3CCCC3)n2)cc1O	-6.3	0
Cc1ccc(-n2cccc2C(=O)NS(=O)(=O)c2ccc(C)cc2)cc1	0	0
COc1cccc(OCC(O)CNC2CCCC2)c1 (stereo not drawn)	0	0
CCOC(=O)CC1C(=O)NCCN1c1nc2ccc(C)cn2c(=O)c1/C=C1\SC(=S)N(C(C)CC)C1=O (stereo not drawn)	-7.69	0
CCOC(=O)c1c(C(=O)OCC)c(C)n(CCc2ccccc2)c1C	-5.8	0
CSCCC(NS(=O)(=O)c1ccc(Cl)cc1)C(=O)OCc1c(Cl)cccc1Cl (stereo not drawn)	0	-
Cc1ccc(-c2cc(C(F)F)n3ncc(C(=O)N4CCN(c5ccccn5)CC4)c3n2)cc1	-5.7	0
CN(CC(=O)NCc1ccco1)S(=O)(=O)c1ccc(F)cc1	0	-
C/C=C(/C)C(=O)OC1c2c(ccc3ccc(=O)oc23)OC(C)(C)C1OC(=O)/C(C)=C\C (stereo not drawn)	-9.9	0
CN(CC(=O)Nc1cccc(F)c1)C(=O)c1ccc(N2CCCCC2)c([N+](=O)[O-])c1	0	-
O=C(NCC1CCCN1S(=O)(=O)c1cccs1)c1c(F)cccc1F (stereo not drawn)	0	-
COc1ccc(-c2ccc(NC(=O)c3ccc(Br)o3)cc2)nn1	0	-
COc1cccc(NC(=O)C(c2ccccc2)N2CCCCC2)c1 (stereo not drawn)	0	-
CC(C)n1cc(C(=O)NC2CC(C)(C)Cc3c2cnn3-c2ccccc2)cn1 (stereo not drawn)	0	-
CCN(CC)c1ccc(NC(=O)C2=CCN(S(=O)(=O)c3ccc(F)cc3)CC2)c(C)c1	0	7.08
CCNC(=S)N(CCCN(C)C)Cc1cc2cc3c(cc2[nH]c1=O)OCCO3	0	-
COc1ccc(-c2cc(=O)oc3cc(OCC(=O)NCC4CCC(C(=O)O)CC4)ccc23)cc1 (stereo not drawn)	0	-
CCOc1ccc(OCC)c(NC(=O)CN2CCN(c3cc(C)ccc3C)CC2)c1	-5.6	0
COc1cc2ccccc2cc1C(=O)Nc1sc2c(c1C(N)=O)CCN(C(C)C)C2	-5.88	0
CCOC(=O)N/N=C\c1ccc([N+](=O)[O-])o1	0	-
NC(=O)C1(N2CCCCC2)CCN(CC(=O)Nc2ccc(Oc3ccccc3)cc2)CC1	0	0
CC(C)=CCc1c(O)c(CC=C(C)C)c2c(c1O)C(=O)CC(c1ccc(O)cc1)O2 (stereo not drawn)	0	-
CN(CC(=O)Nc1ccc(N2CCOCC2)cc1)Cc1cc(=O)n2ccsc2n1	0	-
COC(=O)C1CSC(C(=O)OC)N1C(=O)CN1CCN(c2ccccc2)CC1 (stereo not drawn)	0	0
SMILES	KCNQ2 block	KCNQ2 pot
Cc1ccc(C(=O)CC(Nc2ccc(F)cc2)c2ccccc2)cc1 (stereo not drawn)	0	-
CC(=O)N(C1=C(Cl)C(=O)c2ccccc2C1=O)C1CCCCC1	-5.7	0
C=CCN(CC=C)C(=S)NC(=O)c1ccc(C)c(Br)c1	0	23.9
COc1ccccc1C(=O)Nc1ccnn1C1CCN(CCCc2ccccc2)CC1	0	0
CCN(CC)CCN(C(=O)c1ccc2c(c1)CCCC2)c1nc2c(C)cccc2s1	-8.14	0
CCn1c(SCc2ccccc2Cl)nc2nc3c(cc2c1=O)CCCC3	0	-
CCCCN(C)CC(O)Cn1cc(/C=C/C(=O)c2ccc(OCC)cc2)c2ccccc21 (stereo not drawn)	-6.7	0
NC(=O)c1ccc(Oc2ccc(C(N)=O)cc2)cc1	0	0
CCCOc1ccc(C(=O)CCNC(Cc2c[nH]c3ccccc23)C(=O)O)cc1 (stereo not drawn)	-6	0
O=C(CNC(=O)c1ccco1)N/N=C/c1ccc(C(=O)O)cc1	0	-
CCOC(=O)C1=C(C)NC(C)=C(C(=O)OCC)C1c1ccccc1/C=C/C(=O)OC(C)(C)C	-6.7	0
Cc1cc(C(=O)NC2CC(C)(C)Cc3c2cnn3-c2ccccc2C)c(C)o1 (stereo not drawn)	-5.7	0
Nc1c(-c2ccccc2)c(CSc2nc3ccccc3[nH]2)nn1-c1ccc(Cl)cc1	0	-
CC(CC(=O)Nc1ccc2c(c1)OCCO2)c1ccccc1 (stereo not drawn)	0	0
O=C(NCCN1CCOCC1)C1CCCN(S(=O)(=O)c2ccc(F)cc2)C1 (stereo not drawn)	0	0
CCN(CC)c1nc2c(c(=O)n(C)c(=O)n2C)n1CCCc1ccccc1	0	-
Cc1nc2ccc(NC(=O)Cc3ccccc3F)cc2s1	0	-
O=C(CN1C(=O)NC2(CCCC2)C1=O)OCCOc1ccccc1Cl	0	-
CCCCCNC(=O)c1cccc(S(=O)(=O)N2CC3(C)CC2CC(C)(C)C3)c1 (stereo not drawn)	0	0
O=C(NC1CCCCC1)c1ccc(-c2ccccc2)cc1	0	-
COc1ccccc1-c1ccc2nnc(SC)n2n1	0	0
O=S(=O)(c1ccccc1)N1CCN=C1SCc1c(F)cccc1Cl	-6.3	0
COc1ccc2oc(C(=O)OCC(=O)/C(C#N)=C(\C)N)c(C)c2c1	0	0
Cc1ccc(S(=O)(=O)N(C)c2ccc(C(=O)Nc3ccccc3C(=O)N3CCOCC3)cc2)cc1	0	0
COC(=O)c1ccc(OC)c(CSc2nnc(COc3cccc(C)c3)o2)c1	-6.1	0
SMILES	KCNQ2 block	KCNQ2 pot
COc1cc(CCN2C(=O)c3cccc4cccc(c34)C2=O)c(S(=O)(=O)N2CCC(C)CC2)cc1OC	-6.7	0
CC(=O)NS(=O)(=O)c1ccc(NC(=O)c2ccc3c(c2)C(=O)N(CCC(C)C)C3=O)cc1	0	0
CSCCC(NC(=O)c1ccccc1Br)C(=O)NCC1CCCCC1 (stereo not drawn)	0	-
Cc1cccc(NC(=O)COc2coc(CN3CCc4ccccc4C3)cc2=O)c1	0	0
Cc1onc(-c2ccccc2)c1C(=O)Nc1ccccc1NC(=O)c1c(-c2ccccc2)noc1C	0	-
COc1ccc(CN2C(=O)c3ccccc3C2C(=O)NC2CCCC(C)C2C)c(OC)c1 (stereo not drawn)	0	-
COc1cc(OC)cc(C(=O)N(Cc2nc(-c3cccc(C)c3)no2)C(C)C)c1	0	-
CCOC(=O)c1ccccc1NS(=O)(=O)c1ccc(C)cc1	0	-
O=C(NCc1ccccc1Cl)c1cnccc1C(F)(F)F	0	7.42
O=C(CCC(=O)NC1CCCCC1)N/N=C/c1ccncc1	0	-
COc1ccc2oc(C(=O)OC(C)C(=O)NC3(C#N)CCCCC3)c(C)c2c1 (stereo not drawn)	0	0
CC(NC(=O)Cc1ccc(Br)cc1)c1ccccc1 (stereo not drawn)	0	-
O=C(NCc1ccco1)c1ccc(Cn2c(=O)c3ccccc3n(Cc3cccc(F)c3)c2=O)cc1	0	-
CN(CC(=O)Nc1cccc(F)c1)C(=O)c1ccccc1CCc1ccccc1	-6.24	0
CC(C)Oc1cccc(C(=O)C2CCCN(Cc3ccc(Oc4ncccn4)cc3)C2)c1 (stereo not drawn)	-7.77	0
Cc1ccc(C2(c3ccc(C)cc3)CC2C(=O)Nc2ccc([N+](=O)[O-])cc2O)cc1 (stereo not drawn)	-7.8	0
COc1ccc(N(C)S(=O)(=O)c2cccc(C(=O)NC3CCCC(C)C3C)c2)cc1 (stereo not drawn)	-7.3	0
COc1cc(C(=O)N(C)CCOc2ccccc2)ccc1OCC(=O)Nc1cccc(C(F)(F)F)c1	-6.66	0
CCOc1ccc(Cl)cc1S(=O)(=O)N1CCC(C(=O)NC2CC2)CC1	0	-
Oc1ccc(-c2nc(-c3ccc(O)c(O)c3)cs2)cc1	-5.6	0
O=C(CC1CCCCC1)Nc1ccccc1-c1ccccc1	0	6.5
COc1cc(C(=S)N2CCOCC2)ccc1OC(=O)/C=C/c1ccco1	0	-
COC(/C(=N/O)c1ccc(Cl)cc1)c1ccccc1 (stereo not drawn)	0	-
Cc1ccc(NC(=O)CSc2nn(-c3ccc(Cl)cc3)c(=S)s2)cc1S(=O)(=O)N(C)C	-7.1	0
COc1ccc(-n2cccc2/C=C/[N+](=O)[O-])cc1	-6.5	0
O=Cc1ccc(O)c2ncccc12	0	7.2
